For test [1], the target named is Calcium/calmodulin-dependent protein kinase type II subunit beta (Homo sapiens) (UniProt Q13554). The settings on record: at 10 µM.
The target of test [2] is Calcium/calmodulin-dependent protein kinase type II subunit gamma (Homo sapiens) (UniProt Q13555). The settings on record: at 1 µM.
The target is the same in test [3]. Conditions: at 10 µM.
In test [4] the target is Calcium/calmodulin-dependent protein kinase type II subunit delta (Homo sapiens) (UniProt Q13557). The settings on record: at 1 µM.
Test [5] has the same target. Conditions: at 10 µM.
For test [6], the target named is T1, Calcium/calmodulin-dependent protein kinase type IV (Homo sapiens) (UniProt Q16566).
T1 sequence (whole entry): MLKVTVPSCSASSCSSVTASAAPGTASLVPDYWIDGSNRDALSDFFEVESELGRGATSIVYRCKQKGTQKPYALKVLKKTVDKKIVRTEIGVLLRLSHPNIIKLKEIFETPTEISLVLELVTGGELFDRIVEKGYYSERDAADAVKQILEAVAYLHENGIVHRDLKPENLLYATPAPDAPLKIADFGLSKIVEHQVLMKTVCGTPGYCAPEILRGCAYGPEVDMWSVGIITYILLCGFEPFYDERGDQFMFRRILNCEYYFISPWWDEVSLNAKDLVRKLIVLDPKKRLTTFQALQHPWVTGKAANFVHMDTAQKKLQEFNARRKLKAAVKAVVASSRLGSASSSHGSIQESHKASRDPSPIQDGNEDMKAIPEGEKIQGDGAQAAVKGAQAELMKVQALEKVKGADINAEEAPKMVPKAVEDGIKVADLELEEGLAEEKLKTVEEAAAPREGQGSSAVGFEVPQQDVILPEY
The settings on record: at 1 µM.

Test [7] has as its target T1, Calcium/calmodulin-dependent protein kinase type IV (Homo sapiens). The settings on record: at 10 µM.
Test [8] deals with T2, Myotonin-protein kinase (Homo sapiens) (UniProt Q09013).
T2 sequence (whole entry): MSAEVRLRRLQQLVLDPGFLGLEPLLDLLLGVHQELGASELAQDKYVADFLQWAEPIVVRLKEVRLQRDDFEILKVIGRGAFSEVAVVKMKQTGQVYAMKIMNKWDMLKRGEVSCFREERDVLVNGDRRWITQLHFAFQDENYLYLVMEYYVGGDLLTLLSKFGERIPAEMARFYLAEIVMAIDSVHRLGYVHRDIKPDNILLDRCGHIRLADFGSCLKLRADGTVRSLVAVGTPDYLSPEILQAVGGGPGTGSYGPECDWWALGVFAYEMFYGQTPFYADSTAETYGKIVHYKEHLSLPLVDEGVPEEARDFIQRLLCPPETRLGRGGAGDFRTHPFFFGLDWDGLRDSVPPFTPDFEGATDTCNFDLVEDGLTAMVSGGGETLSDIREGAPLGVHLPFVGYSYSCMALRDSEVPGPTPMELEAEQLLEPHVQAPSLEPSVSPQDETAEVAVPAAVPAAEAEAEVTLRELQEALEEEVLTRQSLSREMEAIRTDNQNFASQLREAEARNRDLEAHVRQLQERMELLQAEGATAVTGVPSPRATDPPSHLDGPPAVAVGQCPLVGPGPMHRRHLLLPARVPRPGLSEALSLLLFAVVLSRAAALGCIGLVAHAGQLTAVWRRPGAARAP
Conditions: at 10 µM.

Test [9] addresses T3, Serine/threonine-protein kinase 17A (Homo sapiens) (UniProt Q9UEE5).
T3 sequence (whole entry): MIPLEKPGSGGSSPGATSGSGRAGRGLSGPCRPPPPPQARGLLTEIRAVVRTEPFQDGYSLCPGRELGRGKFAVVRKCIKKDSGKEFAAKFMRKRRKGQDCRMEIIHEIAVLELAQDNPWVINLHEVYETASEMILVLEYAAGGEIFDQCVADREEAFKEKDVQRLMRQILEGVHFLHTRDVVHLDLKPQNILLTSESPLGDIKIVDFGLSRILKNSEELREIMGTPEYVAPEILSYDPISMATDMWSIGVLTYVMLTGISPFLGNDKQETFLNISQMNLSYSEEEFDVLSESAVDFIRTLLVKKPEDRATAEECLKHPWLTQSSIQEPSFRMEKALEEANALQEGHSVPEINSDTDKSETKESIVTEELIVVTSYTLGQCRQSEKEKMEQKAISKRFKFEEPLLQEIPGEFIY
The settings on record: at 1 µM.

The target in test [10] is Calcium/calmodulin-dependent protein kinase type 1 (Homo sapiens) (UniProt Q14012). The settings on record: at 10 µM.
The target of test [11] is Death-associated protein kinase 1 (Homo sapiens) (UniProt P53355). Conditions: at 10 µM.
Test [12] has as its target Death-associated protein kinase 2 (Homo sapiens) (UniProt Q9UIK4). The settings on record: at 1 µM.
The target is the same in test [13]. Conditions: at 10 µM.
For test [14], the target named is T4, Serine/threonine-protein kinase DCLK2 (Homo sapiens) (UniProt Q8N568).
T4 sequence (whole entry): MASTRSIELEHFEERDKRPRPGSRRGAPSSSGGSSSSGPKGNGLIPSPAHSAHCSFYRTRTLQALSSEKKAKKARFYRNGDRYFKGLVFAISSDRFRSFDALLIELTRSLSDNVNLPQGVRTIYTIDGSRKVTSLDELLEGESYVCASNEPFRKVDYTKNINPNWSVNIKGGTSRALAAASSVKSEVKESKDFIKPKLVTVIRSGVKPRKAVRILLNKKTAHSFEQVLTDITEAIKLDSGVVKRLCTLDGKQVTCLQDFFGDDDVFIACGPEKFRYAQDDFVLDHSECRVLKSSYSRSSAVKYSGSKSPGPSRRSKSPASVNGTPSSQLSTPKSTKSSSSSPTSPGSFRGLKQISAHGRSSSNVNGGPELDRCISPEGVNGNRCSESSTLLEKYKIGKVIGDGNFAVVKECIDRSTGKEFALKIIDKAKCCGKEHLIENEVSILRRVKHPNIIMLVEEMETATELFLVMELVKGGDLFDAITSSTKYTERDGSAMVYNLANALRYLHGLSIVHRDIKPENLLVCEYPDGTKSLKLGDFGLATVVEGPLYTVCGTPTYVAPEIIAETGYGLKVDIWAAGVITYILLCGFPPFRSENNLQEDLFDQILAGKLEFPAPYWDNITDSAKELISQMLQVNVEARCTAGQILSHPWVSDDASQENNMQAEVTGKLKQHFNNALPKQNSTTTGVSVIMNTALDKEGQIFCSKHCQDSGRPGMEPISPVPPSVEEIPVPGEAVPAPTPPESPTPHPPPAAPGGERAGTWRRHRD
Conditions: at 1 µM.

Test [15] has as its target T4, Serine/threonine-protein kinase DCLK2 (Homo sapiens). Conditions: at 10 µM.
Test [16] concerns the target Calcium/calmodulin-dependent protein kinase type II subunit beta (Homo sapiens) (UniProt Q13554). Conditions: at 1 µM.
Test [17] concerns the target T5, Discoidin domain-containing receptor 2 (Homo sapiens) (UniProt Q16832).
T5 sequence (whole entry): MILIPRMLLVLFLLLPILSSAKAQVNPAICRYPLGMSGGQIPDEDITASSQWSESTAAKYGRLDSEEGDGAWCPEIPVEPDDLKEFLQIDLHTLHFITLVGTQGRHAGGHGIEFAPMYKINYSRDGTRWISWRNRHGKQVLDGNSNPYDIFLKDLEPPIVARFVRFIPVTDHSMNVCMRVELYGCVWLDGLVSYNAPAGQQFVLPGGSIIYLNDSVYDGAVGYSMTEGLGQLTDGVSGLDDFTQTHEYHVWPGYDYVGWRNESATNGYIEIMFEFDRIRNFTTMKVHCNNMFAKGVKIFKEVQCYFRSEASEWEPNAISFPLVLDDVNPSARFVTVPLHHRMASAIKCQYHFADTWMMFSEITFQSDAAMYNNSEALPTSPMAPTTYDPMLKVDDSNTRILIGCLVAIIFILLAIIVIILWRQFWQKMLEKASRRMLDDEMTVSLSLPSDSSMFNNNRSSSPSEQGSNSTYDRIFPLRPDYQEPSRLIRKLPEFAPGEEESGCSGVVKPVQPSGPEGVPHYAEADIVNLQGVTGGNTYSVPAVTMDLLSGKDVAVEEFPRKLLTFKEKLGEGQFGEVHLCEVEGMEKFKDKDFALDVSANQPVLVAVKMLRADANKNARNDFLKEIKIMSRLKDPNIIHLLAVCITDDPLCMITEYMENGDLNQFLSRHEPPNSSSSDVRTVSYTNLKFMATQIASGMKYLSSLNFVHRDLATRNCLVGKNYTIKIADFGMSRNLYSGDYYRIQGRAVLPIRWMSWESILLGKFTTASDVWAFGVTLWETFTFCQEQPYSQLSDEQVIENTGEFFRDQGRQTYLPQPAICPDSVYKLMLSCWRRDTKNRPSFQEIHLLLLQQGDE
The settings on record: at 1 µM.

In test [18] the target is T5, Discoidin domain-containing receptor 2 (Homo sapiens). Conditions: at 10 µM.
Test [19] has as its target T2, Myotonin-protein kinase (Homo sapiens). Conditions: at 1 µM.

Death-associated protein kinase 2 (Homo sapiens), sequence (Q9UIK4 whole entry, looked up): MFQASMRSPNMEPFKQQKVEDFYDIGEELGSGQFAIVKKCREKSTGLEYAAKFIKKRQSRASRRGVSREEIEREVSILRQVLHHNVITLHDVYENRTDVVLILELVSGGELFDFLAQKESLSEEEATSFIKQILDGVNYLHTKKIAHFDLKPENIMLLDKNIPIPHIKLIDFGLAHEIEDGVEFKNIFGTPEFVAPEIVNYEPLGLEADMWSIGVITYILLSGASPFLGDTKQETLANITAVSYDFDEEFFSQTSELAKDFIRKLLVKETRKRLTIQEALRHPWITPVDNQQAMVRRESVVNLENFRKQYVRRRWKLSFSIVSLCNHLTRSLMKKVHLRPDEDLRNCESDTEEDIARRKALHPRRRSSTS
Calcium/calmodulin-dependent protein kinase type II subunit beta (Homo sapiens), sequence (Q13554 whole entry, the tested form may be a part): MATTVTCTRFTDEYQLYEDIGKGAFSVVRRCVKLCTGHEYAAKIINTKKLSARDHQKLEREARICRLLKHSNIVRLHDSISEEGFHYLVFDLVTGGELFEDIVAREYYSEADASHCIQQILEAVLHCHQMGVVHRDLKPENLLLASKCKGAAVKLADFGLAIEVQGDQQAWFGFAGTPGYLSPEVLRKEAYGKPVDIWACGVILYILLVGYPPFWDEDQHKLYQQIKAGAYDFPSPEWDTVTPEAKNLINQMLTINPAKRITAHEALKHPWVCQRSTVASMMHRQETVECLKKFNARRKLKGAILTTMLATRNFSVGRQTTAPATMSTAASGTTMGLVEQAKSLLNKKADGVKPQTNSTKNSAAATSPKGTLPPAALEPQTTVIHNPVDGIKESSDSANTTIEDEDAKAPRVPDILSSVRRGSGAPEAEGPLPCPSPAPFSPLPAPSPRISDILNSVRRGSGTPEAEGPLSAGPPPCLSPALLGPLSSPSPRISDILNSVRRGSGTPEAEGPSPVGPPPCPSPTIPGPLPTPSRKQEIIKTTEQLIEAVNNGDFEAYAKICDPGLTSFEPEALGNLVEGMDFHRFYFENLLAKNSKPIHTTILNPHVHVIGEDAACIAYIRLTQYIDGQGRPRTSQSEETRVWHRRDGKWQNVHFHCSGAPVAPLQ
Death-associated protein kinase 1 (Homo sapiens), sequence (P53355 whole entry, looked up): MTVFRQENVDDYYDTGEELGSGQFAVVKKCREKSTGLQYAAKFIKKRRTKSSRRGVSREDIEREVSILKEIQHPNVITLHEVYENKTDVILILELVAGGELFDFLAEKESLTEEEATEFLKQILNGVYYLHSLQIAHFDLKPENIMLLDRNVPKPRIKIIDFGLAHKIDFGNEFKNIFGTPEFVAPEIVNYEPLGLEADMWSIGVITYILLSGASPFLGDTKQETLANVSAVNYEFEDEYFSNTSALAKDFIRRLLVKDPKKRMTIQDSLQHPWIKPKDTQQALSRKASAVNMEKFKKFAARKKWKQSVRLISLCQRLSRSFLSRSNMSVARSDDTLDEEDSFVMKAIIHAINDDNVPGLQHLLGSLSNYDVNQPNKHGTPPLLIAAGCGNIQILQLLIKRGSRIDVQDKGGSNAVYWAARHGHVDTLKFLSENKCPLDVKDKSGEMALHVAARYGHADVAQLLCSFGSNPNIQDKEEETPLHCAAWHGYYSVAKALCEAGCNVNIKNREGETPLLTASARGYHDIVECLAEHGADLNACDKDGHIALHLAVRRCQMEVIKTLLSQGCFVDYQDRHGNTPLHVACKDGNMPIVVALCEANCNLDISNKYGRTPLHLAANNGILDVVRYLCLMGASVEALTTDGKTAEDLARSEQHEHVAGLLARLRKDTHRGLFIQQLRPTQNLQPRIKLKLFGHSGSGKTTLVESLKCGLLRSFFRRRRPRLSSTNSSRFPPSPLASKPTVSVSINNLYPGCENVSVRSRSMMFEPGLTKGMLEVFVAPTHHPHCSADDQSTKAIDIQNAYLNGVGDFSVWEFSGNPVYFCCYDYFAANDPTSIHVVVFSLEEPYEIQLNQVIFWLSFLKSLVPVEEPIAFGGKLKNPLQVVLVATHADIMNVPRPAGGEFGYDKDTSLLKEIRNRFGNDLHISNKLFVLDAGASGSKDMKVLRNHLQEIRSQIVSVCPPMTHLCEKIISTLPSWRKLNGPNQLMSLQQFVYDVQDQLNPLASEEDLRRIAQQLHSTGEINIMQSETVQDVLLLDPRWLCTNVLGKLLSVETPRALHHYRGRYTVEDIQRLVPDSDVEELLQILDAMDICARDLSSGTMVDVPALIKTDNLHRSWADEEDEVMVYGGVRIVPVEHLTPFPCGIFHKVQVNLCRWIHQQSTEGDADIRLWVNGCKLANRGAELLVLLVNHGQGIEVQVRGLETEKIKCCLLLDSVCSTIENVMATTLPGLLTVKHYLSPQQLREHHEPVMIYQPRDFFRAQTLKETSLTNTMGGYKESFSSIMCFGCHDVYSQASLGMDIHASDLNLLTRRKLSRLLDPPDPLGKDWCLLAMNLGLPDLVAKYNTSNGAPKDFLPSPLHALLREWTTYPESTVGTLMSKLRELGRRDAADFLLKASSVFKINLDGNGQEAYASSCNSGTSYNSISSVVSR
Calcium/calmodulin-dependent protein kinase type 1 (Homo sapiens), sequence (Q14012 whole entry, looked up): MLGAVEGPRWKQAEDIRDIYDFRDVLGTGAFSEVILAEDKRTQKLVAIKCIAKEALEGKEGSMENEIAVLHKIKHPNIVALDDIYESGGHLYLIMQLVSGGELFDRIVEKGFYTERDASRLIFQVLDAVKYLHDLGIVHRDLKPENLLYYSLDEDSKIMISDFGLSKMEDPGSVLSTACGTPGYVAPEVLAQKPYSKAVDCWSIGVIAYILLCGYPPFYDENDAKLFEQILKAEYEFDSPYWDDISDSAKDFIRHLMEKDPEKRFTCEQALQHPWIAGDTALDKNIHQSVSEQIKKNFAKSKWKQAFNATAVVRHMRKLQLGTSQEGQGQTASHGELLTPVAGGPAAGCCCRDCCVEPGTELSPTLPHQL
Calcium/calmodulin-dependent protein kinase type II subunit delta (Homo sapiens), sequence (Q13557 whole entry): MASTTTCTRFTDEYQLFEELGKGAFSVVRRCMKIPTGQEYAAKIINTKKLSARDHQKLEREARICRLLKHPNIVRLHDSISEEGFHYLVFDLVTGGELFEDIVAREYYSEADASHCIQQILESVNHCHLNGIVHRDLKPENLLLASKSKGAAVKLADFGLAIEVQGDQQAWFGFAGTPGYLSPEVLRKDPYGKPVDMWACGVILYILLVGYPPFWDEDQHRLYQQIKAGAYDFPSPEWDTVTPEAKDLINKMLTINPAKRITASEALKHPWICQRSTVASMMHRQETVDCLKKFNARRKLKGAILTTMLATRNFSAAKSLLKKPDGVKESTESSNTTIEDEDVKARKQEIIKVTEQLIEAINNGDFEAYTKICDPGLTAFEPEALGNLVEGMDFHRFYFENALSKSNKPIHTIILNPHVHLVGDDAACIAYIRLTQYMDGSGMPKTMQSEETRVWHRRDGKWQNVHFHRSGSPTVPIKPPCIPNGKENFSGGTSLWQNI
Calcium/calmodulin-dependent protein kinase type II subunit gamma (Homo sapiens), sequence (Q13555 whole entry): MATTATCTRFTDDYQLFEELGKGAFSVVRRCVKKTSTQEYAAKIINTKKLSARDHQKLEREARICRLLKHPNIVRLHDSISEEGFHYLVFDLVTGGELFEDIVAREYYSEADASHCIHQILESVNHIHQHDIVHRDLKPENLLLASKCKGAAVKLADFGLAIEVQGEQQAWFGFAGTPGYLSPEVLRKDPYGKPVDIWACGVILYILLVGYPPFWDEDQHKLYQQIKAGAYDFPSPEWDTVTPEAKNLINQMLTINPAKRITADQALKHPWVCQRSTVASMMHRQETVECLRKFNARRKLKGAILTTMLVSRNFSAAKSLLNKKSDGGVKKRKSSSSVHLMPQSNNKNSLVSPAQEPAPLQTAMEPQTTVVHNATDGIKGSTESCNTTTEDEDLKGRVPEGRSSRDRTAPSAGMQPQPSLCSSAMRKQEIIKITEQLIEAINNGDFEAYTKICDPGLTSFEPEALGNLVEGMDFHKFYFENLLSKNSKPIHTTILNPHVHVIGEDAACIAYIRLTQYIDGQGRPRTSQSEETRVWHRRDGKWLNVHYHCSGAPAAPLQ

Turning to `N#C/C(=C1/Nc2ccccc2S1)c1ccnc(NCCc2cccnc2)n1`, the residual activity came out at 25% in [1]; 80% in [2]; 21% in test [3]; 83% in test [4]; 24% in test [5]; 88% in test [6]. In addition, the figures for the residual activity in test [7], in test [8] and in [9] were 34%, 78% and 60%, respectively.
Consider `Nc1nc(Nc2ccc(S(N)(=O)=O)cc2)nn1C(=O)c1c(F)cccc1F`, for which the residual activity in test [10] amounted to 60%; in test [1], 43%; in test [2], 73%; in [3], 19%; in [4] it was 75%; in [5] it was 31%. Moreover, the residual activity in [7] is 64%; in [11], 96%; in test [12], 97%; in test [13], 77%; in test [14] it was 68%; in test [15], 25%. Moreover, the residual activity in [9] was 77%.
For `COc1ccc(Cl)cc1NC(=O)Nc1cc(C)nc2ccccc12`, the residual activity is 88% in test [16]; 72% in [1]; 66% in test [11]; 83% in [17]; 39% in test [18]; 94% in test [19]. The residual activity in test [9] stood at 97%.
Consider `COc1cc2c(cc1OC)-c1n[nH]c(Nc3cccc(F)c3)c1C2`, for which the residual activity in test [1] came to 56%; in test [2], 99%; in test [3], 60%; in test [12] it was 99%; in [13] it was 107%; in [14], 109%. Besides, the residual activity in [15] is 132%; in [8], 136%.
With `CSc1nc(-c2ccc(F)cc2)c(-c2ccnc(NC(C)c3ccccc3)c2)[nH]1` (centres undefined), the residual activity came to 87% in test [10]; 75% in [1]; 98% in test [2]; 83% in test [3]; 102% in test [4]; 83% in [5]. Moreover, the residual activity amounted to 92% in [7]; 96% in [11]; 101% in [12]; 95% in test [13]; 137% in [14]; 100% in test [15]. For the same compound, the residual activity amounted to 98% in [17] and 93% in test [18].
`O=S(=O)(NCCNC/C=C/c1ccc(Br)cc1)c1cccc2cnccc12`: the residual activity worked out at 76% in test [16]; 29% in test [1]; 100% in test [2]; 41% in test [3]; 35% in test [5]; 100% in [15].
As to `CCN1/C(=C/C(C)=O)Sc2ccc(OC)cc21`, the residual activity in [1] worked out at 70%; in test [11], 79%; in [8], 70%.
`O=c1c(-c2ccc(F)cc2)c(-c2ccncc2)[nH]n1-c1ccc(Cl)cc1`: the values for the residual activity in [14], in test [18] and in test [8] were 122%, 36% and 99%, respectively.
With `N#Cc1c(NC(=O)c2cccc3ccccc23)sc2c1CCCC2`, the residual activity in test [16] came out at 94%; in test [1] it was 81%; in [3], 97%; in [5], 88%; in test [7], 87%; in test [11], 81%. For the same compound, the residual activity came out at 93% in [12]; 77% in test [15]; 100% in test [19]; 91% in [8]; 77% in test [9].
Take `O=C(c1cc2cc(O)ccc2[nH]1)c1cc2cc(O)ccc2[nH]1`: the residual activity in [10] is 37%; in test [16], 53%; in test [1] it was 14%; in test [2], 30%; in test [3], 2%; in test [4], 23%. The residual activity in [5] worked out at 4%; in test [6], 114%; in test [7], 76%; in [13] it was 73%; in test [14] it was 70%; in [15], 59%. Besides, the residual activity in [19] was determined as 120%; in [8], 122%; in [9], 13%.

Values taken from ChEMBL document CHEMBL2218924, “A broad activity screen in support of a chemogenomic map for kinase signalling research and drug discovery” (Biochem J, 2013).
